Source: PubChem (National Center for Advancing Translational Sciences (NCATS))
The list is not random: actives were taken first. Their share in the collection is about 4.2%.
D1 antag: human D1 dopamine receptor antagonism | P21728 | HEK293 TREx D1 cells, calcium flux, dopamine EC80; stronger effect = lower value | activity change, negative = inhibition, % at 10 µM | 3.2% of 360,000 active | AID 504652; in the data active = activity change below about -30%; also: % is scaled to controls: 0 for no effect and ±100 for the full control effect
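Inducible Hek293 Trex D1 cells (tetracycline, overnight, 30 C). Calcium dye 30–90 min RT. Antagonist mode: EC80 dopamine added after 180 s compound read.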
D1 potentiator: potentiators of human D1 dopamine receptor. P21728. HEK293 TREx D1 cells, calcium flux, dopamine EC20 potentiation. potentiation, % at 10 µM. 0.036% of 360,000 active. AID 504651; in the data active = potentiation above about 30%; also: 0% is about no effect
D1 ag: activates the human D1 dopamine receptor | P21728 | HEK293 T-REx D1 cells, calcium flux, agonist mode | activation, % at 2 µM | 1% of 360,000 active; in the data active = activation above about 30%; also: 0% is about no effect
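Tetracycline-induced HEK293 TREx D1 cells, force-coupled to calcium signalling, were dye-loaded with a no-wash calcium kit. Compound was pin-added after a 10 s baseline. Fluorescence was read kinetically at 1 cycle/s for 180 s, with calcium rises flagged as agonism.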
TRPV1 ag: human TRPV1 agonism; activation, % at 8.33 µM; 0.19% of 320,000 active; Q8NER1; AID 540275; TRPV1-expressing cells, Fluo-8 calcium influx, agonist mode; in the data active = activation above about 80%; inconclusive = between about 30% and that limit; also: 0% is about no effect
Target sequence (Q8NER1 whole entry, looked up): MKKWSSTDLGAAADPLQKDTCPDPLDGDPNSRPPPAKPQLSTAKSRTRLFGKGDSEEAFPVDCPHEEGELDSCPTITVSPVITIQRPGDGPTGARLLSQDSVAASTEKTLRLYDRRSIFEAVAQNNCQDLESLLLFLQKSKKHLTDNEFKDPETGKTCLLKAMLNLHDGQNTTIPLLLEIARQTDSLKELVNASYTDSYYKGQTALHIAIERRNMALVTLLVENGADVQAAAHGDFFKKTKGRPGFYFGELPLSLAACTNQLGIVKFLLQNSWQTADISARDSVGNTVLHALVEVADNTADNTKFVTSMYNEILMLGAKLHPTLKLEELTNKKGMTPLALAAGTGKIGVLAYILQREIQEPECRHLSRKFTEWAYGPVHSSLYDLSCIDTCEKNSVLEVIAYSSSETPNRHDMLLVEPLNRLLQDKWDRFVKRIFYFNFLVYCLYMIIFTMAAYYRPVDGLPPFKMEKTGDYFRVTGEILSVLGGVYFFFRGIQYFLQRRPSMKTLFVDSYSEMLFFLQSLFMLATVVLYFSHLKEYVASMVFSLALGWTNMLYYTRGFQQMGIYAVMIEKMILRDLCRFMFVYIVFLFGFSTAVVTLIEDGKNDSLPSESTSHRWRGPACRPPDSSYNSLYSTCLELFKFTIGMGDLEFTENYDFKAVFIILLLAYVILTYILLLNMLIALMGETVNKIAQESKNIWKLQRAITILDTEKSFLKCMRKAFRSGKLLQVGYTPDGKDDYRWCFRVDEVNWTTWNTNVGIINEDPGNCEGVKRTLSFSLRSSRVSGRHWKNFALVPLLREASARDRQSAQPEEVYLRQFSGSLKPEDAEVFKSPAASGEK
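Cells expressing TRPV1 were dye-loaded with Fluo-8 and read kinetically: 10 s baseline, 3 min after compound (agonist portion), then 2 min after EC20 capsaicin (allosteric enhancer portion). Calcium-bound dye fluorescence at 480/520 nm.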
TRPV1 potentiator: enhances activation of the human vanilloid receptor TRPV1; Q8NER1; TRPV1-expressing cells, Fluo-8 calcium influx, capsaicin EC20 potentiation; potentiation, % at 8.33 µM; 0.02% of 320,000 active; AID 540277; in the data active = potentiation above about 80%; inconclusive = between about 30% and that limit; also: 0% is about no effect
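Cells expressing TRPV1 were dye-loaded with Fluo-8 and read kinetically: 10 s baseline, 3 min after compound (agonist portion), then 2 min after EC20 capsaicin (allosteric enhancer portion). Calcium-bound dye fluorescence at 480/520 nm.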
* marks the source's active call; other numbers are inactive results; ? = inconclusive; . = no result given; ! = not active in a repeat.

SMILES	D1 antag	D1 potentiator	D1 ag	TRPV1 ag	TRPV1 potentiator
Cc1ccc(-c2csc(NC(=O)/C=C/c3cccs3)n2)cc1C	-79*	-4	3	2	11
O=C(Oc1ccc2ccccc2c1)C1CCC1	-8	-4	7	1	-6
CCOc1ccc(CNC(=O)C2CCN(S(=O)(=O)c3ccc4c(ccn4C)c3)CC2)cc1	-2	1	4	.	.
COc1cccc(-c2nnc(SCC(=O)N(C)c3ccccc3)o2)c1	0	-1	-1	.	.
O=C(CN1CCC(O)(c2ccc3c(c2)OCO3)CC1)N1CCOCC1	1	-6	4	-3	11
COC(=O)c1sccc1S(=O)(=O)N(CC(=O)Nc1cc(F)ccc1F)c1ccc(C)c(C)c1	12	-9	10	.	.
Cc1ccc2c(n1)sc1c(-c3ccc(Br)cc3)c(C#N)c(N)nc12	-31*	-10	2	2	-5
Cc1ccc(C)c(Cn2c(=O)n(CCCCC(=O)NCc3ccc4c(c3)OCO4)c(=O)c3ccccc32)c1	-6	0	3	.	.
C/C=C/c1ccc(OCCCCN2CC(C)CC(C)C2)c(OC)c1 (stereo not given)	9	-7	4	2	4
C=C(C)n1c(=O)n(Cc2ccccc2C)c2ccccc21	10	1	93*	-1	-18
Cc1ccc2nc(N(CCCN(C)C)C(=O)c3ccc(Br)s3)sc2c1	-2	-3	41*!	21	-3
COc1cccc(Nc2sc(C(=O)c3ccc(F)cc3)c(N)c2C(=O)NCc2ccc(C)cc2)c1	-3	-5	17	.	.
CCC1CCCCN1CCCNC(=O)c1ccc2c(c1)N(Cc1ccc(Cl)cc1)C(=O)c1ccccc1S2(=O)=O (stereo not given)	3	-5	19	.	.
COc1cc2cc(CNc3ccccc3)c(=O)n(CC(=O)Nc3ccc(C)c(Cl)c3)c2cc1OC	6	-1	30*	.	.
CCCCn1nc(C(=O)N(CCOC)c2c(N)n(CCCC)c(=O)[nH]c2=O)c2ccccc2c1=O	-30*	.	6	-5	-5
N#Cc1ccc(OC(=O)c2cc(-c3ccc(Cl)cc3)on2)cc1	-38*	0	3	.	.
Cc1ccc(NC(=O)c2sc3nc[nH]c(=O)c3c2C)c(C)c1	-48*	-12	8	0	11
CC1(c2ccc(OC(F)F)cc2)NC(=O)N(CC(=O)Nc2ccc3[nH]c(=O)[nH]c3c2)C1=O (stereo not given)	5	-3	2	-7	81*
Cc1ccccc1NC(=O)Cc1nc(COC(=O)c2ccc(S(C)(=O)=O)c([N+](=O)[O-])c2)cs1	-36*	-8	5	0	5
Cc1ccc(-c2noc(-c3ccc(N4CCCCC4C)c([N+](=O)[O-])c3)n2)cc1 (stereo not given)	-4	-2	2	.	.
Cc1[nH]c(C)c(S(=O)(=O)NCc2ccc(F)cc2)c1C(=O)N1CCCCC1	-13	-2	2	0	18
CC(=O)N1CCN(C(=O)C2(NC(=O)Nc3cccc(F)c3)CCCCC2)CC1	-8	.	3	-3	26
COc1ccccc1CN(C)S(=O)(=O)c1cccs1	-8	-6	0	2	0
O=C(CSCc1ccccc1Cl)Nc1ccc2c(c1)OCCO2	-36*	2	1	23	-14
CN(C)/C=N/c1sc2c(c1C#N)CC(C)(C)NC2(C)C	-45*	-27	2	3	16
SMILES	D1 antag	D1 potentiator	D1 ag	TRPV1 ag	TRPV1 potentiator
CCCCNC(=S)N=Nc1c(O)[nH]c2ccccc12	-31*	-11	0	3	-6
CC(=O)NNc1ncnc2c1cnn2-c1ccc(C)c(Cl)c1	-10	2	7	6	-1
O=C(CCc1ccccc1)Nc1ccccc1[N+](=O)[O-]	-36*	-9	0	9	-18
Cc1cc(OCC(=O)Nc2ccc(S(=O)(=O)N3CCN(C)CC3)cc2)ccc1Br	-72*	-1	33*	6	7
Cc1ccc(-c2n[nH]c(=S)c3ccccc23)cc1	-35*	-6	3	1	2
COc1cc(CN2CCN(C(c3ccccc3)c3ccccc3)CC2)cc(OC)c1OC	-52*	-17	6	0	-12
CCC(CC)C(=O)Nc1ccc2nc(SCC(=O)N3CCCC3)sc2c1	1	0	-2	.	.
Cn1c(=O)c2cc(C(=O)NCCCN3CCN(c4cccc(Cl)c4)CC3)sc2c2ccccc21	-45*	-3	0	.	.
Cc1cccc2sc(N(CCCN(C)C)C(=O)c3sc4ccccc4c3Cl)nc12	15	-1	4	0	0
CCOC(=O)c1sc(NC(=O)CSc2n[nH]c(-c3ccncc3)n2)c(C#N)c1C	.	-4	15	2	16
O=C(NCc1ccncc1)Nc1ccc(Cl)cc1Cl	3	-8	4	?	-30
Cc1nc(-c2ccc(S(=O)(=O)N3CCCN(CCc4ccccc4)CC3)s2)cs1	-22	-4	31*	13	-15
CC(C)(C)NC(=O)C(OC(=O)c1ccco1)c1ccccc1F (stereo not given)	-38*	-3	-1	1	7
N#C/C(=C\c1cccnc1)C(=O)Nc1ccc(Cl)cc1	-31*	-3	7	8	9
O=C(N/N=C/c1sc(=O)[nH]c1-[n+]1ccc2ccccc2c1)c1ccccc1[O-]	-10	-2	34*	17	-13
COCCNCCOCCOc1ccc(Cl)c(C)c1	.	-3	32*	1	16
COc1ccc(N=C(N)SCc2ccccn2)cc1	-43*	-10	21	11	-12
COc1ccc(NC(=O)C2CCCN(S(=O)(=O)c3ccc4[nH]c(=O)ccc4c3)C2)cc1Cl (stereo not given)	5	-4	1	.	.
CCN1CCN(CCCOc2ccc(-c3ccccc3)cc2)CC1	-34*	-9	50*	8	12
Cc1ccc(CNC(=O)C(C)n2c(=O)cc(-c3ccccc3)c3c(C)nn(C)c32)cc1 (stereo not given)	24	-3	1	.	.
Cc1cc(C)n(C(=O)CCCCCCCC(=O)n2nc(C)cc2C)n1	-1	4	-1	1	-8
O=C1C2C(C(=O)N1/N=C/c1cc([N+](=O)[O-])c(O)cc1O)C1C=CC2C12CC2 (stereo not given)	-4	-1	1	?	-10
O=C(CC(c1cccs1)N1Cc2ccccc2C1=O)Nc1ccc(F)c(Cl)c1 (stereo not given)	-16	-3	9	.	.
Cc1ccc(C(=O)C(C)OC(=O)Cc2c[nH]c3ccccc23)cc1 (stereo not given)	4	-1	3	5	6
COCCn1c(Br)nc2c1c(=O)n(C)c(=O)n2C	16	-3	2	3	-7
CCOc1ccccc1NC(=O)c1ccc(F)c(S(=O)(=O)N2CCN(c3ccc(F)cc3)CC2)c1	1	0	3	.	.
CCc1ccc(-c2cc(C)no2)cc1S(=O)(=O)Nc1ccc(C)cn1	-45*!	2	0	-1	27
CC(NC(=O)COC(=O)C1CC2CCCC(C1)C2=O)c1ccccc1 (stereo not given)	6	0	3	6	-2
O=C(NCCS(=O)(=O)N1CCN(c2ccc(F)cc2)CC1)c1ccco1	-42*	1	2	0	-11
